Experimental data taken from PubChem BioAssay (NCI).
About 83,000 compounds went through this panel and 20% of them were active in at least one assay; those are over-represented in the sample as a whole.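 Growth was measured after 48 h exposure to one concentration of compound in 96-well plates. Values under 10 count as active.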 Unmarked numbers belong to inactive results. Active and inactive are the calls of the source.

Tests used:
Assay in all cases: NCI-60 one-dose screen, 48 h (100 = growth as untreated, 0 = no growth, -100 = all killed)
Details in all cases: 10 µM unless noted
[1] = tested on: NCI-H23 lung
[2] = tested on: NCI-H226 lung
[3] = tested on: NCI-H322M lung
[4] = tested on: HOP-62 NSCLC
[5] = tested on: NCI-H460 lung
[6] = tested on: NCI-H522 lung
[7] = tested on: A549/ATCC NSCLC
[8] = tested on: 786-0 renal
[9] = tested on: COLO 205 colon
[10] = tested on: DU-145 prostate
[11] = tested on: K-562 leukemia
[12] = tested on: MALME-3M melanoma
[13] = tested on: MDA-MB-231 breast
[14] = tested on: RXF 393 renal
[15] = tested on: SF-268 CNS
[16] = tested on: SF-295 CNS
[17] = tested on: SF-539 CNS
[18] = tested on: M14 melanoma
[19] = tested on: HCT-15 colon
[20] = tested on: UACC-257 melanoma

Compound	growth [1]	growth [2]	growth [3]	growth [4]	growth [5]	growth [6]	growth [7]	growth [8]	growth [9]	growth [10]	growth [11]	growth [12]	growth [13]	growth [14]	growth [15]	growth [16]	growth [17]	growth [18]	growth [19]	growth [20] [%]
Fc1ccc(-c2nc(Nc3ccc(-c4nc5ccccc5[nH]4)cc3)nc(N3CCOCC3)n2)cc1	-83.4% (active)	-64.5% (active)	-92.8% (active)	-73.9% (active)	-80.3% (active)	-73.9% (active)	-75.2% (active)	-94.5% (active)	-68.4% (active)	-94% (active)	-100% (active)	-73.4% (active)	-76.7% (active)	-91.1% (active)	-82.7% (active)	-94.4% (active)	-92.7% (active)	-82.6% (active)	-92.6% (active)	–
CCOC(=O)C1=C(C)N2C(=NC3=C(CCC/C3=C\c3ccc(Cl)cc3)C2c2ccc(Cl)cc2)S1 (centres undefined)	10.9%	47.5%	101%	88.2%	51.8%	58%	5.11% (active)	-0.562% (active)	8.78% (active)	-0.137% (active)	-11.8% (active)	77%	71.6%	-71.7% (active)	34.7%	–	41.3%	-40.8% (active)	–	25.7
NNC(=O)NO	98.6%	103%	93%	88.9%	105%	86%	101%	98.5%	111%	109%	94.8%	98.6%	122%	115%	104%	–	104%	102%	102%	112
CN(C)c1nc(N)nc(Cn2c(-c3nonc3N)nc3ccccc32)n1	90.4%	91.3%	103%	81%	95.6%	77.5%	86.7%	99.2%	83.7%	109%	23.1%	88%	76.7%	89.6%	101%	–	86.5%	72.7%	59.4%	93.3
Cc1ccc(C(=O)Nc2ccc(Cl)cc2C(=O)NCc2ccccc2)cc1	96.7%	92.9%	98.2%	88.3%	92.4%	53.9%	85.9%	97.8%	97.4%	96%	30%	88.9%	95.8%	87.4%	94.2%	–	82.3%	74.9%	57.4%	85.2
COc1ccc(Nc2ccnc(NCCCNc3ccnc4cc(Cl)ccc34)n2)cc1	58.1%	69.6%	3.32% (active)	46.9%	-56.5% (active)	-55% (active)	-14.5% (active)	-97.7% (active)	-65% (active)	22.4%	-19.2% (active)	-81.5% (active)	-73.4% (active)	-90% (active)	-28.6% (active)	-82.2% (active)	-100% (active)	-91.9% (active)	-54.6% (active)	–
COc1cc2c(cc1OCCCCCn1c(-c3ccc(OCc4ccccc4)cc3)nc3cc(N4CCOCC4)ccc31)N=C[C@@H]1CCCN1C2=O	15.5%	-41.1% (active)	27.8%	20%	-3.28% (active)	-4.59% (active)	6.91% (active)	-22.5% (active)	-14% (active)	29.7%	36.1%	-29.7% (active)	9.63% (active)	-26.7% (active)	14.6%	7.34% (active)	11%	9.2% (active)	-22.7% (active)	–
Nc1nonc1-c1nc2ccccc2n1CC(=O)Nc1ccc2c(c1)COC2=O	86.3%	87.7%	107%	83.8%	95.7%	61.6%	88.8%	93%	98.4%	108%	38.9%	79.4%	82.1%	93.7%	90.3%	–	86.5%	72.9%	70.5%	90.1
Nc1ccc2c3c(cccc13)-c1ccccc1-2	97.7%	55.5%	75.1%	100%	99.1%	68.5%	85.1%	68.4%	96.5%	109%	84.4%	98.4%	76.5%	93%	78.4%	102%	–	90.2%	86.1%	104
Fc1ccc(-c2nnc(/C=C/c3cn(-c4ccccc4)nc3-c3ccccc3)o2)cc1	88%	92.8%	95.5%	87.4%	78.6%	85.3%	75.2%	89.8%	94.2%	110%	107%	88.9%	94.2%	105%	103%	94.4%	89.1%	93.1%	96.1%	–
Cc1cc(CC(=O)O)n(C)c1C(=O)c1ccc(Cl)cc1	96.3%	95.2%	120%	117%	115%	101%	108%	103%	114%	125%	103%	102%	109%	117%	114%	93.1%	–	106%	103%	104
CC(O)c1nc2c(c(=O)n(C)c(=O)n2C)n1C (centres undefined)	114%	104%	98.5%	85.5%	107%	90%	91.2%	105%	108%	122%	116%	121%	117%	–	107%	108%	102%	95.6%	104%	106
CCCCCCCC/C=C\CCCCCCCCOc1ccccc1CC(=O)NCC[N+]1(C)CCCC1	78.1%	92.6%	103%	80.6%	52.2%	46.9%	75%	80.8%	43.1%	90.8%	41.7%	88.3%	83.9%	–	69.1%	98.2%	99%	–	104%	88.4
COc1ccc(/C=C2\COc3ccc(O)c(O)c3C2=O)cc1OC	41%	46.6%	48.9%	11.6%	1.26% (active)	-55.5% (active)	31.7%	-17.8% (active)	55.6%	6.44% (active)	0.0834% (active)	-57.4% (active)	-2.32% (active)	–	9.74% (active)	72.2%	-55.4% (active)	–	-39.4% (active)	31.4
CCOC(=O)c1cc(-c2cccnc2)nc2c(Cl)cc(Cl)cc12	89.6%	98.9%	84.1%	92.5%	106%	93.6%	74.9%	72.5%	121%	103%	105%	124%	103%	–	73%	90.2%	79.6%	117%	96.6%	120
COc1cc(/C=C2\COc3ccc(O)cc3C2=O)cc(OC)c1	93.8%	94.9%	90.8%	86%	82.4%	32.3%	92.3%	87.6%	81.6%	72%	5.63% (active)	70.3%	77%	–	85.2%	93.4%	80.7%	–	37.9%	82.1
CSc1ncc2ncn(C3OC(CO)C(O)C3O)c2n1 (centres undefined)	137%	102%	124%	119%	120%	119%	108%	110%	142%	115%	104%	126%	108%	–	103%	107%	114%	107%	114%	126
